A short description of assay [1]: inhibitors of TNFa-induced NFkB p65 translocation, primary screen, imaging, HUVEC, MLSMR starter and 10KST1 sets (AID 438;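 active = inhibition above 20% together with a positive visual image hit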;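 note: compound added about 3h40 before a 20 min TNFalpha stimulation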;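 for inhibition: signal is the nuclear over cytoplasmic p65 intensity ratio per well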). The conditions noted are these: HUVEC TNFa-induced p65 nuclear translocation; cell count: measured here: nuclei count (cytotoxicity indicator), at 2.08 µM; inhibition: at 2 µM, stronger effect = higher value, 0% TNFa-plus-vehicle, 100% no-TNFa wells.
A short description of assay [2]: inhibitors of mutant huntingtin aggregation, primary screen, imaging, exon1htt(103Q)mCFP cells, high-content imaging (AID 483;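 active = visual image review flags a hit and inhibition of aggregation exceeds 20%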;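 note: compound exposure lasted 3 days before fixation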;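 for nuclei count: percent of the per-plate median nuclei count of sample wells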). The conditions noted are these: exon1htt(103Q)mCFP cell line, aggregate imaging, at 2 µM; inhibition of aggregation: stronger effect = higher value; nuclei count: measured here: cell count, toxicity.
Assay [3] can be described thus: inhibitors of E-selectin induction by TNFa, primary screen, imaging, HUVEC, immunofluorescence, MLSMR starter and 10KST1 sets (AID 487;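 active = visually confirmed hit in the image check and inhibition above 20%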;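 for inhibition: signal is fraction of cell area covered by stained E-selectin grains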;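 for nuclei count: 100% = median nuclei count of all wells on the same plate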). The following applies: HUVEC TNFalpha-induced E-selectin immunofluorescence imaging, at 2 µM; inhibition: stronger effect = higher value; nuclei count: measured here: cell number, toxicity.
Assay [4] has as its target Voltage-gated potassium channel subunit beta-2 (Rattus norvegicus) (UniProt P62483). The assay can be described thus: KvBeta enzyme negative modulators, primary screen, biochemical, NADPH fluorescence (AID 622;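 active = fluorescence slope higher than the sample average by over 3 SD, cut at about -0.22 in these data, passing the limit was not always enough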;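 note: slope of raw intensity against log time taken from 70 to 1610 s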). The following applies: recombinant KvBeta, 4-cyanobenzaldehyde reduction, at 10 µM, stronger effect = higher value.
Assay [5] shares this target. The assay can be described thus: KvBeta positive modulators, primary screen, biochemical, NADPH fluorescence (AID 623;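 active = NADPH fluorescence slope more negative than the mean of all samples by about 3 SD, 99.7% confidence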;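 note: fluorescence intensity change per second fitted from 20 to 320 s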). The following applies: Recombinant KvBeta, NADPH fluorescence decrease slope, 10 min; at 10 µM; stronger effect = lower value.
Assay [6] concerns the target Alpha-2C adrenergic receptor (Homo sapiens) (UniProt P18825). Put plainly: modulators of alpha2C/GIRK thallium flux, primary screen, cell-based, HEK293 alpha2C/GIRK1/2 (AID 624).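 Note: slope of fluorescence ratio to pre-addition baseline per second over 15 to 24 s.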 The conditions noted are these: thallium flux BTC fluorescence, at 10 µM, actives lie on both sides.
A short description of assay [7]: inhibitors of Sendai virus-induced IRF3 signaling, primary screen, TLR/RLR signaling modifier project, cell-based, Sendai virus stimulus, luciferase, 10K MLSCN set (AID 602276;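 active = inhibition at or above 50% at 10 µM; inactive = inhibition below 50%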;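 note: firefly luciferase from ISG56 promoter only with Renilla not read in this screen; 0% = Sendai virus plus DMSO and 100% = medium plus DMSO without virus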). The conditions noted are these: HEK293 RL24 IRF3 luciferase reporter, at 10 µM, stronger effect = higher value.
The nature of assay [8]: inhibitors of poly I:C-induced TLR3 signaling, primary screen, cell-based, poly I:C stimulus, luciferase, 10K MLSCN set (AID 602277;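 active = inhibition of the reporter signal at or above 50%; inactive = inhibition below 50%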). The conditions noted are these: HEK293-TLR3 RL24 IRF3 luciferase reporter, at 10 µM, stronger effect = higher value.

We go through 14 compounds from PubChem BioAssay.

Calls of active or inactive are those of the source.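 Rule for the calls, unless noted: active = fluorescence slope after compound addition differing from the mean of all screened samples at 99.7% confidence, in either direction; inactive = the rest.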

Chain of Voltage-gated potassium channel subunit beta-2 (Rattus norvegicus) (P62483 whole entry, looked up): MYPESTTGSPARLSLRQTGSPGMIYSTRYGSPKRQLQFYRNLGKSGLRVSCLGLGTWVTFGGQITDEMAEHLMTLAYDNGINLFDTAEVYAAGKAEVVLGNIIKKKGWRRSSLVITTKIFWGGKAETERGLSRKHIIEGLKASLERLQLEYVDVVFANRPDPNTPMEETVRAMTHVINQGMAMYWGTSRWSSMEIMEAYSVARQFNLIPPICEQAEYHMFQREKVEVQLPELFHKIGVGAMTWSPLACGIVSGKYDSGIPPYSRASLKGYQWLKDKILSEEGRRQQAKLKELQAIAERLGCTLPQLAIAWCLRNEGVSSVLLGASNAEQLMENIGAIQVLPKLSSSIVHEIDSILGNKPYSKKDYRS
Chain of Alpha-2C adrenergic receptor (Homo sapiens) (P18825 whole entry, looked up): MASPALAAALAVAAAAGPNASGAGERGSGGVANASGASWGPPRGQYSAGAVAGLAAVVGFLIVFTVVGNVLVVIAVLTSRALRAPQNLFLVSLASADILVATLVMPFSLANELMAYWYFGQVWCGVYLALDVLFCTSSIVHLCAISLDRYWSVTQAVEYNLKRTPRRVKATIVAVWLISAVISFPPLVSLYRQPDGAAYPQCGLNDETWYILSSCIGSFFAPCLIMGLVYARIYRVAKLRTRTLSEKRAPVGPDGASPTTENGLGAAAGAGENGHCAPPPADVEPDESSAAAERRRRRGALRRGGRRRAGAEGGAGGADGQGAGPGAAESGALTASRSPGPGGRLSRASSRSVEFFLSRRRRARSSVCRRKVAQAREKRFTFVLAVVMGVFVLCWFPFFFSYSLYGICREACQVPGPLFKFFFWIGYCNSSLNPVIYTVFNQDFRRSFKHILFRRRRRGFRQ

As for `COC(=O)CCC(=O)Nc1ccc(OC)cc1`, in assay [1], the cell count stood at 418. The inhibition is 0% (inactive) in assay [1], 31.8% (inactive) in assay [3], 8.73% (inactive) in assay [7] and 19.4% (inactive) in assay [8]. For the same compound, the inhibition of aggregation in assay [2] is -15.3% (inactive). The nuclei count in assay [2] came to 108%; in assay [3] it was 101%. The fluorescence slope in assay [4] was -0.51 (inactive). For the same compound, the NADPH fluorescence slope in assay [5] is -5.9e-05 (inactive). For the same compound, the slope in assay [6] was 0.00654 (inactive).
Regarding `c1cc(C(c2nnnn2C2CCCC2)N2CCOCC2)ccn1` (centres undefined), in assay [1], the cell count turned out to be 392. Besides, the inhibition is -7.3% (inactive) in assay [1], 38.6% (inactive) in assay [3], 18.3% (inactive) in assay [7] and 21.2% (inactive) in assay [8]. For the same compound, the inhibition of aggregation in assay [2] is 27.3% (inactive). The nuclei count in assay [2] came to 78.3%; in assay [3], 97.3%. In addition, the fluorescence slope in assay [4] is -0.522 (inactive). Also, the NADPH fluorescence slope in assay [5] was 2.4e-05 (inactive). Besides, the slope in assay [6] is 0.00524 (inactive).
For the compound `Cc1cccc(NC(=O)c2cnc3sccn3c2=O)n1`, the cell count in assay [1] was 613. Further, the inhibition is -1.9% (inactive) in assay [1], -24.4% (inactive) in assay [3], -25.6% (inactive) in assay [7] and -61.7% (inactive) in assay [8]. In assay [2], the inhibition of aggregation was -0.7% (inactive). Moreover, the nuclei count was found to be 115% in assay [2] and 109% in assay [3]. Moreover, the fluorescence slope in assay [4] is -0.604 (inactive). The NADPH fluorescence slope in assay [5] is 5e-07 (inactive). Further, in assay [6], the slope is 0.00666 (inactive).
As for `O=C(Cc1cccs1)Nc1ccccc1NC(=O)Cc1cccs1`, in assay [1], the cell count stood at 323. Also, the inhibition in assay [1] was -1.4% (inactive); in assay [3], 7.1% (inactive); in assay [7], 9.79% (inactive); in assay [8], 34.9% (inactive). For the same compound, in assay [2], the inhibition of aggregation is 16.2% (inactive). For the same compound, the values for the nuclei count in assay [2] and in assay [3] were 82.6% and 88.2%, respectively. For the same compound, in assay [4], the fluorescence slope is -0.366 (inactive). For the same compound, the NADPH fluorescence slope in assay [5] was -7.6e-05 (inactive). Also, in assay [6], the slope was 0.00795 (inactive).
For the compound `Cc1cc(C)nc(NS(=O)(=O)c2ccc(NC(=O)Cn3c(=O)oc4ccccc43)cc2)n1`, in assay [1], the cell count is 490. Besides, the inhibition in assay [1] was 0.5% (inactive); in assay [3] it was -31.3% (inactive); in assay [7], 9.3% (inactive); in assay [8], 25.4% (inactive). Further, in assay [2], the inhibition of aggregation is 26% (inactive). Besides, the nuclei count in assay [2] was 63.8%; in assay [3] it was 122%. Moreover, the fluorescence slope in assay [4] was -0.577 (inactive). Moreover, in assay [5], the NADPH fluorescence slope was -4.3e-06 (inactive). The slope in assay [6] is 0.00665 (inactive).
`O=C(Cn1nnc(-c2ccc(S(=O)(=O)N3CCCC3)cc2)n1)NCC1CCCO1` (centres undefined): the cell count in assay [1] stood at 374. The inhibition in assay [1] was -6.9% (inactive); in assay [3], -7.7% (inactive); in assay [7], -11.8% (inactive); in assay [8], 15.1% (inactive). In addition, the inhibition of aggregation in assay [2] was 7.6% (inactive). Also, the nuclei count in assay [2] worked out at 95%; in assay [3], 112%. Also, the fluorescence slope in assay [4] is -0.481 (inactive). Also, the NADPH fluorescence slope in assay [5] is 3.3e-05 (inactive). In assay [6], the slope is 0.00625 (inactive).
Turning to `CC(C)(C)NC(=O)CC(CC(=O)O)c1ccccc1` (centres undefined), the cell count in assay [1] is 584. Besides, the inhibition in assay [1] was 2.9% (inactive); in assay [3], -30.6% (inactive); in assay [7], 12.7% (inactive); in assay [8], 37.3% (inactive). Also, in assay [2], the inhibition of aggregation is -4.2% (inactive). Further, the nuclei count in assay [2] was 85.7%; in assay [3] it was 109%. For the same compound, in assay [4], the fluorescence slope is -0.539 (inactive). For the same compound, the NADPH fluorescence slope in assay [5] is -3.4e-05 (inactive). The slope in assay [6] is 0.008 (inactive).
Regarding `C=CCSc1nc2c(c(=O)[nH]c(=O)n2C)n1CC`, the cell count in assay [1] amounted to 570. Further, the inhibition in assay [1] was -3% (inactive); in assay [3], -48% (inactive); in assay [7], -5.1% (inactive); in assay [8] it was 22.4% (inactive). Further, in assay [2], the inhibition of aggregation is 6.3% (inactive). In addition, the nuclei count in assay [2] came out at 36.2%; in assay [3], 96.3%. Also, the fluorescence slope in assay [4] was -0.499 (inactive). Besides, the NADPH fluorescence slope in assay [5] was -2.4e-05 (inactive). For the same compound, the slope in assay [6] is 0.00669 (inactive).
In the case of `CC(=O)N1CCN(S(=O)(=O)c2ccc(S(=O)(=O)NC3CC3)cc2)CC1`, the cell count in assay [1] turned out to be 716. In addition, the inhibition was -8.1% (inactive) in assay [1], 33.9% (inactive) in assay [3], 18.5% (inactive) in assay [7] and 18% (inactive) in assay [8]. Besides, the inhibition of aggregation in assay [2] was 0.7% (inactive). For the same compound, the nuclei count in assay [2] stood at 99.7%; in assay [3], 112%. In addition, the fluorescence slope in assay [4] is -0.444 (inactive). Further, the NADPH fluorescence slope in assay [5] was -2.2e-05 (inactive). Further, in assay [6], the slope is 0.00506 (inactive).
In the case of `CCOC(=O)N1CCC(N2C(=O)c3ccccc3C2Nc2ccccc2C)CC1` (centres undefined), the cell count in assay [1] was found to be 568. Further, the inhibition is 5.8% (inactive) in assay [1], -22.5% (inactive) in assay [3], 3.88% (inactive) in assay [7] and 36.9% (inactive) in assay [8]. Moreover, the inhibition of aggregation in assay [2] was -4% (inactive). Besides, the figures for the nuclei count in assay [2] and in assay [3] were 98.2% and 106%, respectively. Moreover, in assay [4], the fluorescence slope is -0.531 (inactive). Besides, the NADPH fluorescence slope in assay [5] is -3.2e-05 (inactive). The slope in assay [6] was 0.00624 (inactive).
With `CCOC(=O)c1oc2c(CN3CCN(C)CC3)c(O)ccc2c(=O)c1-c1ccccc1OC`, the cell count in assay [1] is 463. In addition, the inhibition in assay [1] was 2.1% (inactive); in assay [3], -59% (inactive); in assay [7], 9.7% (inactive); in assay [8] it was 20.2% (inactive). The inhibition of aggregation in assay [2] is -44.9% (inactive). Besides, the results for the nuclei count in assay [2] and in assay [3] were 86.2% and 103%, respectively. For the same compound, the fluorescence slope in assay [4] is -0.61 (inactive). Further, the NADPH fluorescence slope in assay [5] is 8.1e-06 (inactive). The slope in assay [6] was 0.00673 (inactive).
On to `O=C1CN(C(=O)COC(=O)C23CC4CC(CC(O)(C4)C2)C3)c2ccccc2N1`, for which, in assay [1], the cell count was found to be 649. The inhibition was 1.4% (inactive) in assay [1], -44.5% (inactive) in assay [3], 8.83% (inactive) in assay [7] and 27.8% (inactive) in assay [8]. In addition, the inhibition of aggregation in assay [2] is 8% (inactive). Besides, the nuclei count in assay [2] is 106%; in assay [3] it was 102%. Moreover, the fluorescence slope in assay [4] was -0.597 (inactive). Besides, the NADPH fluorescence slope in assay [5] was -3.1e-05 (inactive). Also, the slope in assay [6] was 0.00543 (inactive).
On to `CCn1c(SCc2nc(-c3cccs3)no2)nnc1-c1c[nH]c2ccccc12`, for which the cell count in assay [1] turned out to be 296. Moreover, the inhibition in assay [1] was 3.4% (inactive); in assay [3], -1.6% (inactive); in assay [7], 10.2% (inactive); in assay [8] it was 13.6% (inactive). Moreover, the inhibition of aggregation in assay [2] was 1.2% (inactive). Besides, the nuclei count stood at 82.9% in assay [2] and 102% in assay [3]. Besides, the fluorescence slope in assay [4] is -0.34 (inactive). In assay [5], the NADPH fluorescence slope was 1.2e-05 (inactive). Further, in assay [6], the slope is 0.0036 (inactive).
For `CCn1c(SCC(=O)c2ccc(Cl)cc2)nnc1-c1ccoc1C`, the cell count in assay [1] is 352. Besides, the inhibition is 0.2% (inactive) in assay [1], -69.1% (inactive) in assay [3], 3.62% (inactive) in assay [7] and 5.26% (inactive) in assay [8]. In assay [2], the inhibition of aggregation is -24% (inactive). For the same compound, the results for the nuclei count in assay [2] and in assay [3] were 110% and 108%, respectively. Moreover, in assay [4], the fluorescence slope is -0.503 (inactive). Also, the NADPH fluorescence slope in assay [5] was -6.2e-05 (inactive). Also, the slope in assay [6] is 0.00727 (inactive).
